Measured values: the OligoGym collection

target: FGFR1; test: pooled miR-30 sensor sort-seq; sequence = guide strand; conditions: shRNA
Note: reference of the scale not given here.

Row | Sequence | sensor-assay potency score (higher = more potent)
1 | TTTGTGTTTTCTTCATAGCTAT | -0.428
2 | TTGTCGGTGGTATTAACTCCAG | -1.38
3 | TCTGTCACCAGGACATTCCTGG | 0.104
4 | TTTTATAGTAGTCGATGTGGTG | -0.492
5 | TTGTAGACGATGACCGACCCCA | -0.237
6 | TTACACATGAACTCCACGTTGC | 0.903
7 | TTCATCATCTCCATTTCTGAGA | -0.548
8 | TTTATAGTAGTCGATGTGGTGA | -0.221
9 | TTCTTTTCCATCTTTTCTGGGG | -0.274
10 | TGAACTTCACTGTCTTGGCAGC | -0.906
11 | TTGTGCACAGCCATCTGGCTGT | -0.135
12 | TCTCGGTGTATGCACTTCTTGG | -1.66
13 | ATCATGTACAGCTCGTTGGTGC | -0.372
14 | TAAATCTCTGGTAACGACCCTT | 0.102
15 | TTTTAATATATAGCAACTGATG | -1.31
